Hits are enriched below; roughly 5.7% of the tested compounds scored in any of these assays.
PI5P4K alpha inh: inhibitors of human PI5P4K alpha; P48426; PI5P4Kalpha enzyme, ADP-Glo luminescence, 60 min; stronger effect = lower value; max response, %; 1.2% of 330,000 active; active = max response of -50% or lower; inconclusive = between -30% and -50%; inactive = -30% or higher; note: value at the top dose of about 77 µM
Target sequence (P48426 whole entry, looked up): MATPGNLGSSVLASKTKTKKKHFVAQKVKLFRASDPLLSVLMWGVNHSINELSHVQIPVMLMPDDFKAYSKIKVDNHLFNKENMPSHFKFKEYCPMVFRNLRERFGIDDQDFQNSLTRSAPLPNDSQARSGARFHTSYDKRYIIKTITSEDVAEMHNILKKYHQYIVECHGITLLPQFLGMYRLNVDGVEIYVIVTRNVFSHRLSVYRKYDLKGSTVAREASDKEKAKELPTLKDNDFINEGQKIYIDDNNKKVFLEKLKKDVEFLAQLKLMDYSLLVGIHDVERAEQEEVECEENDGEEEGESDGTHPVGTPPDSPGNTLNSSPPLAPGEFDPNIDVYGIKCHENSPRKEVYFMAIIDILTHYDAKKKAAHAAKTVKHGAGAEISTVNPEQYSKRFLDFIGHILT
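PI5P4Kalpha ADP-Glo assay; 5 microM ATP final; 60 min RT reaction; HEPES pH 7.4/EGTA/CHAPS, 5% DMSO; controls lacking substrate or enzyme; luminescent end-point.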
KDM4E inh: JMJD2E (human) inhibition | JMJD2E catalytic domain, FDH-coupled NADH fluorescence (FDH is formaldehyde dehydrogenase) | Potency, µM (doses to about 57.1 µM), most hits filed as inhibitors | B2RXH2 | 1.6% of 230,000 active; active = well fitted inhibition curve with a large enough effect, not every such curve was filed as active; inconclusive = small, poorly fitted or top-dose-only effect, or another doubt; inactive = no such curve, though single readings can be large or run the other way; note: nearly all actives have a fitted effect of over 50% in size
Target sequence (B2RXH2 1-337 limits assumed): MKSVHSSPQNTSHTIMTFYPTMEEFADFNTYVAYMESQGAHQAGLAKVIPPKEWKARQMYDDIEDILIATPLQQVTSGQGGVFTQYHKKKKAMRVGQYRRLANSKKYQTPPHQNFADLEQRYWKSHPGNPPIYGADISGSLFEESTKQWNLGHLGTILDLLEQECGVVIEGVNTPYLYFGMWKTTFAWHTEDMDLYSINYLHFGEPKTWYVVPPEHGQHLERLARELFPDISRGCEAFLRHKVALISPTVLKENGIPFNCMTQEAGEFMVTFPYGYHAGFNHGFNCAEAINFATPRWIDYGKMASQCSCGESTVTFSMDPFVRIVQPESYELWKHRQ
BAZ2B inh: blocks human BAZ2B; Q9UIF8; Potency, µM (highest dose often 114 µM), usual class: inhibitors; AID 504333; 4.4% of 360,000 active; AlphaScreen BAZ2B-H3K14Ac peptide displacement; note: nearly all actives have a fitted effect of over 60% in size
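Inhibition is scored as reduced AlphaScreen emission. The BAZ2B/b-H3(5-23)K14Ac complex (50 nM each) in PBS pH 7.4, 0.01% Tween-20 meets compound (up to 110 uM) for 30 min at RT before bead addition.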
L3MBTL1 inh: inhibitors of human L3MBTL1; Potency, µM (series often up to 57.1 µM), hits mostly inhibitors; AID 485360; AlphaScreen L3MBTL1–H3K9me1 peptide binding; 0.66% of 230,000 active; Q9Y468; note: nearly all actives have a fitted effect of over 60% in size
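AlphaScreen proximity signal between nickel-chelate acceptor and streptavidin donor beads (final 10 ug/mL) reports binding of 50 nM L3MBTL1 to 75 nM biotin-H3 K9me1 peptide; complex incubated with compounds 30 min at room temperature; cefsulodin titration as control.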
HP1b chromo inh: blocks HP1-beta chromodomain binding to methylated histone tails. P83916. 0.56% of 390,000 active. AlphaScreen HP1-beta / biotin-H3K9me3 peptide binding. Potency, µM (top dose mostly 114 µM), most hits filed as inhibitors; note: nearly all actives have a fitted effect of over 70% in size
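HP1-beta protein (50 nM final) preincubated 30 min at room temperature with biotinylated H3(1-18)K9me3 peptide (50 nM) in PBS pH 7.4, 0.01% Tween-20, then compound added for 30 min. AlphaScreen streptavidin donor/nickel chelate acceptor beads (10 ug/mL final), 30 min dark, luminescence read.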
JMJD2A Tudor inh: JMJD2A Tudor domain (human) inhibition; Potency, µM (top dose mostly 114 µM), most hits filed as inhibitors; AlphaScreen JMJD2A-Tudor / H3K4me3 peptide binding; 4.4% of 390,000 active; note: nearly all actives have a fitted effect of over 50% in size
Numbers stand for hits; 0 = inactive; ? = inconclusive; - = no result given; ! = a repeat was not active; [ ] = dose if it differs, or a comment. Unless noted, calls come from the whole dose curve; as a rule, active = well fitted inhibition curve with a large enough effect; inconclusive = small, poorly fitted or top-dose-only effect; inactive = no such curve, though single readings can be large or run the other way.

SMILES	PI5P4K alpha inh	KDM4E inh	BAZ2B inh	L3MBTL1 inh	HP1b chromo inh	JMJD2A Tudor inh
CCCCNC(=O)CCCn1c(=O)c2ccccc2n(Cc2ccccc2C)c1=O	-	-	0	-	0	0
Cc1ccc(S(=O)(=O)N2c3ccccc3NC(=O)CC2C)cc1 (configuration not stated)	-	0	0	0	0	0
COc1ccc(CCNCC(C)c2ccccc2)cc1 (configuration not stated)	0	-	?	-	0	7.94µM
O=C(Nc1ncc(Br)s1)C(Cc1ccccc1)n1cccc1 (configuration not stated)	0	0	45µM	-	0	?
CC1CCc2c(sc(NC(=O)CSc3ncn[nH]3)c2C#N)C1 (configuration not stated)	0	0	0	0	0	0
O=C(c1ccccc1)C(Sc1ncn[nH]1)c1ccccc1 (configuration not stated)	0	?	0	0	0	79.4µM
CCn1c(-c2cc(OC)c(OC)c(OC)c2)n[nH]c1=S	0	?	0	-	0	7.9µM
O=c1[nH]nc(SC2CCCCC2)c(=O)[nH]1	0	-	-	-	0	0
CCOc1ccc2nc(N(Cc3cccnc3)C(=O)c3ccc4c(c3)OCCO4)sc2c1	-	-	0	-	0	0
Cc1ccc2c(CNCc3ccc(C)o3)c(C(=O)O)n(Cc3ccc(F)cc3)c2c1	-	-	50µM	-	0	?
Cc1ccccc1CN1CCN(C/C=C/c2ccccc2)CC1	-	0	0	-	?	3.16µM
CC1=CC(=C(C#N)c2nc3ccccc3s2)C=C(C)N1CC1CCCO1 (configuration not stated)	0	0	0	0	0	0
O=C(O)C(=O)Cc1c[nH]c2ccccc12	?	?	?	0	?	45µM
Cc1ccccc1CNC(=O)C1=Cc2ccccc2OC1	-	-	0	-	0	0
O=C(Nc1ccccc1)C(CCCCN1C(=O)c2ccccc2C1=O)N1C(=O)c2ccccc2C1=O (configuration not stated)	0	-	-	-	0	0
CCOc1ccc(OCCNC2CCCC2)cc1	0	0	0	-	?	3.2µM
CCOc1cc(S(=O)(=O)N(CC)CC)ccc1F	-	0	?	-	0	0
Cc1[nH]c2ccccc2c1C1=NNC(=Nc2ccc(F)cc2)SC1	0	0	?	0	?	56µM
Clc1ccc(C(Cn2ccnc2)OCc2c(Cl)cccc2Cl)c(Cl)c1 (configuration not stated)	0	-	31.6µM	0	0	?
C=CCC1=C/C(=C\c2c(N)n3nc(CC(=O)N4CCCC4)sc3nc2=O)C=C(OC)C1=O	0	-	79.4µM	-	0	0
CS(=O)(=O)N1CCN(c2ccccc2NC(=O)c2ccc([N+](=O)[O-])o2)CC1	?	0	0	0	?	3.2µM
CCn1c(-c2ccccc2)c[nH]c1=S	0	?	0	0	?	8.9µM
CCN(CC)c1ccc(/C=c2\sc3nnc(-c4ccccc4Cl)n3c2=O)cc1	0	0	0	-	0	0
COC(=O)c1ccc(NC(=O)c2nc(-c3ccc(Cl)cc3)n3c2CCCCC3)cc1	-	-	?	-	0	0
COCCn1c(SCc2nc3sc(C(=O)OC)c(C)c3c(=O)[nH]2)nc2ccccc21	0	0	0	0	0	0
SMILES	PI5P4K alpha inh	KDM4E inh	BAZ2B inh	L3MBTL1 inh	HP1b chromo inh	JMJD2A Tudor inh
O=C(NCc1ccco1)C1CCN(Cc2ccc(F)cc2)CC1	0	0	50µM	-	?	50µM
O=C1c2cccc3c([N+](=O)[O-])ccc(c23)C(=O)N1c1ccccn1	0	0	?	0	0	0[11.4 µM]
CCOc1cc(/C=C\c2nc(O)c([N+](=O)[O-])c(=O)[nH]2)ccc1OC(C)C	0	-	0	-	0	0
Cc1cccc(Nc2nc(N)c(C#N)c(CC#N)c2C#N)c1	-54	0	0	0	0	0
O=C(NCc1ccccc1)C1CCN(S(=O)(=O)Cc2ccccc2)CC1	-	-	0	-	0	0
CC[N+](CC)(CC)CCOc1ccc(/C=C/c2ccccc2)cc1	0	-	56µM	0	0	?
CS(=O)(=O)c1ccc(C(=O)OCC#CCSc2nnc(-c3cccc4ccccc34)o2)cc1	-	-	-	-	-	0
COc1cc(NC(=O)c2cccs2)c(OC)cc1NC(=O)CCC(=O)Nc1cccc2ncccc12	0	0	0	0	0	0
C#CCOCCOCCOCCNc1nc(N2CCN(C(=O)[C@H](CCCCN)n3cc([C@@H](N)CO)nn3)CC2)nc(N2CCN(C(=O)[C@H](Cc3cc4ccccc4[nH]3)n3cc([C@@H](N)CC(C)C)nn3)CC2)n1	-	0	45µM	0	-	-
Nc1nc(NC(=O)C(Cl)(Cl)Cl)nn1-c1ccccc1	0	0	8.9µM	28µM	0	25µM
Cc1ccc(Sc2ccc(/C=N/O)cc2[N+](=O)[O-])cc1	0	0	?	-	0	45µM
CCn1c(C)cc(C)c(C#N)c1=O	0	?	0	0	0	0
O=C(Cc1c(F)cccc1Cl)Nc1nccs1	0	-	0	0	0	0
NS(=O)(=O)c1ccc(Sc2nc3ccccc3s2)c([N+](=O)[O-])c1	0	0	0	-	0	?
CC(C)(C)OC(=O)NCC(=O)NNC(=O)c1nc2ccccc2[nH]1	-	-	-	-	-	0
COc1cc(/C=N/N2CCN(c3ccc(Cl)cc3)CC2)cc(OC)c1OC(C)=O	0	-	0	0	0	0
Cc1cc(C)n2nc(CC(=O)NCc3ccc(F)cc3)nc2n1	0	0	0	0	0	70.8µM
C=C(C)C(=O)Nc1cccc(C2=NOC3(C2)C[C@H](C(N)=O)N(C(=O)CC#N)C3)c1 (some centres not stated)	0	?	40µM	-	?	25µM
O=C(c1cccc(Cl)c1)N1CCN(Cc2c[nH]c3ccccc23)CC1	0	0	0	0	0	3.5µM
CCOc1ccc(CCNC(=O)c2cnc3sc(N4CCC(C)CC4)nn3c2=O)cc1	-	-	0	-	0	0
CC(C)(C)c1n[nH]c(=S)n(N)c1=O	-	0	?	0	0	5µM
COc1ccc2nc(NC(=O)c3ccc(-c4cccc([N+](=O)[O-])c4)o3)sc2c1	-	0	79µM	0	-	-
CCOc1ccc(NC(=O)CC(NCc2ccccn2)C(=O)O)cc1 (configuration not stated)	0	?	1.4µM	-	0	11µM
COc1ccc(C(CC(=O)Nc2ccc(F)c(Cl)c2)N2Cc3ccccc3C2=O)cc1OC (configuration not stated)	-	-	0	-	0	0
CN1CCN(c2oc(COc3ccc(-c4ccccc4)cc3)nc2C#N)CC1	-	0	11µM	0[11.4 µM]	14µM	28µM
SMILES	PI5P4K alpha inh	KDM4E inh	BAZ2B inh	L3MBTL1 inh	HP1b chromo inh	JMJD2A Tudor inh
COC(=O)CCC(=O)OC1(C)C(=O)C=C2C=C(C3CC3)N(Cc3ccc4c(c3)OCO4)C=C2C1=O (configuration not stated)	0	16µM!	?	-	0	0
COc1ccccc1CNC(=O)[C@@H]1CCCN1S(=O)(=O)c1ccccc1F	0	-	0	-	0	0
Cc1ccccc1NS(=O)(=O)c1cc2c3c(c1)C(C)C(=O)N3CCC2 (configuration not stated)	0	-	0	-	0	0
Cc1ccc(NC(=O)CN2C(=O)C(C)(C)c3ccccc32)cc1	-	-	0	-	0	0
O/C(=C\c1nc2ccccc2nc1/C=C(\O)c1ccccc1)c1ccccc1	0	0	4.5µM	-	0	?
Cc1nn(-c2ccccc2)c(Cl)c1/C=N/NC(=O)c1[nH]ncc1Br	0	-	0	-	0	0

Bioassay records from PubChem.
